{"source": "PubChem BioAssay (NCI)", "note": "The panel holds about 83,000 compounds, 20% with a hit somewhere; the sample as a whole holds those more often.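 Testing used 96-well plates and a 48-hour single-concentration exposure. Example: -40 means 40% of the starting cells died.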 Activity calls are given as the source filed them. The calls were made as follows: active = growth percent below 10; inactive = the rest.", "data": [{"test_system": "T-47D breast", "assay": "NCI-60 one-dose screen, 48 h (100 = growth as untreated, 0 = no growth, -100 = all killed)", "settings": "10 µM unless noted", "values": [{"smiles": "O=C(CN1CCN(c2cc(=O)n(-c3ccccc3)c3ccccc23)CC1)Nc1nc(-c2ccccc2)cs1", "growth": "16.6% (inactive)"}, {"smiles": "Cc1ccc(NC(=O)c2ccc(CN3CCOCC3)c(C(F)(F)F)c2)cc1Oc1ccc(-c2[nH]nc3ncnc(N)c23)cc1", "growth": "11% (inactive)"}, {"smiles": "Cc1ccc(NC(=O)CNc2cc(C(N)=O)cc(F)c2C)c(Cl)c1", "growth": "104% (inactive)"}, {"smiles": "COc1cc(C2N=C(NNc3ccccc3)NC(C)=C2C(C)=O)ccc1O", "note": "(stereo not drawn)", "growth": "83.9% (inactive)"}, {"smiles": "CNc1ncc2cc(-c3ccc(-c4ncccc4F)cc3Cl)c(=O)n(CC3OCC(N)CO3)c2n1", "note": "(stereo not drawn)", "growth": "72.5% (inactive)"}, {"smiles": "Nc1cc(-c2c[nH]c3ccc(Br)cc23)nc2cc(-c3c[nH]c4ccc(Br)cc34)nn12", "growth": "39.3% (inactive)"}, {"smiles": "Cc1cc2ncc(-c3cc4ccccc4c(N4CCN(C)CC4)n3)nc2cc1C", "growth": "-54% (active)"}, {"smiles": "O=C(NCCn1ccnc1)c1ccc(-c2nc3ccc4[nH]ncc4c3c3c2CCCC3)cc1", "growth": "56% (inactive)"}, {"smiles": "N#C/C(=C\\c1ccc(-c2ccc(Cl)cc2Cl)o1)c1ccc(F)cc1", "growth": "78.8% (inactive)"}, {"smiles": "COc1cc(Nc2c(C#N)cnn3cc(-c4cnn(CC(C)(C)O)c4)cc23)ccc1Cl", "growth": "45.1% (inactive)"}, {"smiles": "C=C(C=O)[C@@H]1CC[C@]2(CO)CC[C@]3(C)[C@H](CC[C@@H]4[C@@]5(C)CCCNC(C)(C)[C@@H]5CC[C@]43C)[C@@H]12", "growth": "13.3% (inactive)"}, {"smiles": "CC/C(=C/c1cc(OC)ccc1O)c1ccc2cc(OC)ccc2[o+]1", "growth": "52.9% (inactive)"}, {"smiles": "COc1c(N2CC3CCCNC3C2)c(F)cc2c(=O)c(C(=O)N/N=C/c3ccc4c(c3)OCO4)cn(C3CC3)c12", "note": "(stereo not drawn)", "growth": "76.7% (inactive)"}, {"smiles": "COc1cccc2cc(-c3cc4ccccc4[nH]3)/c(=N\\NC(=O)c3ccc(Cl)cc3)oc12", "growth": "13.3% (inactive)"}, {"smiles": "C=CC(=O)N1CCC=C(c2cc3c(N[C@H](C)c4ccccc4)ncnc3[nH]2)C1", "growth": "29.7% (inactive)"}, {"smiles": "O=C(CSc1nc2ccccc2c(=O)n1-c1ccccc1)Nc1cccc(C(=O)/C=C/c2ccccc2)c1", "growth": "76.8% (inactive)"}, {"smiles": "c1cn2c(ccc3nc(-c4cn[nH]c4)c4c(c32)CCCC4)n1", "growth": "45.4% (inactive)"}, {"smiles": "O=S(=O)(NCCCNc1nccc(-n2cnc3ccccc32)n1)c1ccc(C(F)(F)F)cc1", "growth": "44.7% (inactive)"}, {"smiles": "COc1ccc(-c2cc(-c3ccc(Cl)cc3)c(C#N)c(=O)n2Cc2ccc(C(=O)O)cc2)cc1", "growth": "48.7% (inactive)"}, {"smiles": "COc1cc2c(cc1OC)C(Sc1ccc(C)cc1)c1c(nc(N)c(C#N)c1N)O2", "note": "(stereo not drawn)", "growth": "-28.9% (active)"}, {"smiles": "CCc1nn2c(C)cc(C)nc2c1Cc1ccc(/C=C/CN2CCN(CCOCCOCCN3CCN(C/C=C/c4ccc(Cc5c(CC)nn6c(C)cc(C)nc56)cc4)CC3)CC2)cc1", "growth": "-36.4% (active)"}, {"smiles": "Cc1noc(C)c1CSc1nc2ccccc2n1-c1ccccc1", "growth": "93.8% (inactive)"}, {"smiles": "COc1cccc2c1CN(C(=O)c1ccc(O)c(C(=O)N3Cc4ccc(OCCC[P+](c5ccccc5)(c5ccccc5)c5ccccc5)cc4C3)c1)C2", "growth": "37.6% (inactive)"}, {"smiles": "COc1ccc2c(c1)Oc1nc(N)c(C#N)c(N)c1C2Sc1ccc(C)cc1", "note": "(stereo not drawn)", "growth": "-31.6% (active)"}, {"smiles": "Nc1nc(-c2cccc([N+](=O)[O-])c2)c(N=Nc2cccc([N+](=O)[O-])c2)s1", "growth": "31% (inactive)"}, {"smiles": "Fc1ccc(-c2cc3nc(C(Cl)Cl)nc(-c4ccco4)n3n2)cc1", "growth": "7.31% (active)"}, {"smiles": "CCN1CCN(Cc2ccc(C(=O)Nc3ccc(C)c(Oc4ccc(-c5[nH]nc6ncnc(N)c56)cc4)c3)cc2C(F)(F)F)CC1", "growth": "100% (inactive)"}, {"smiles": "Cc1ccc(-n2cc(/C=C/C(=O)c3ccc(O)cc3)c(-c3ccc(S(C)(=O)=O)cc3)n2)cc1", "growth": "73.5% (inactive)"}, {"smiles": "CCCn1cnc2c(c1=N)C(c1ccc(OC)cc1)c1sc3c(CC)cccc3c1O2", "note": "(stereo not drawn)", "growth": "27.9% (inactive)"}, {"smiles": "Cc1ccc(NC(=O)c2ccc(CN3CCN(C)CC3)cc2)cc1Oc1ccc(-c2[nH]nc3ncnc(N)c23)cc1", "growth": "81.4% (inactive)"}, {"smiles": "CC(=O)c1nnn(-c2c(C(=O)n3nc(C)cc3C)sc(=S)n2-c2ccccc2)c1C", "growth": "113% (inactive)"}, {"smiles": "O=S(=O)(NCCNc1nccc(-n2cnc3ccccc32)n1)c1ccc(C(F)(F)F)cc1", "growth": "22.3% (inactive)"}, {"smiles": "NC(N)=Nc1ccc(Oc2cccc(Nc3cccc(C(F)(F)F)c3)c2)cn1", "growth": "37.3% (inactive)"}, {"smiles": "Nc1nc(-c2cccc([N+](=O)[O-])c2)c(N=Nc2ccc(Br)cc2)s1", "growth": "-26.9% (active)"}, {"smiles": "COc1cccc(C(=O)Nc2cccc(C#Cc3cccc4[nH]nc(N)c34)c2)c1", "growth": "38% (inactive)"}, {"smiles": "CC1(C)[C@@H](O)CC[C@]2(C)[C@H]3CC[C@@H]4[C@H]5[C@H](C(=O)/C=C\\c6ccncc6)CC[C@]5(O)CC[C@@]4(C)[C@]3(C)CC[C@@H]12", "growth": "68.7% (inactive)"}, {"smiles": "N#Cc1cccc(CN2CCc3ncn(Cc4ccc(Cl)cc4)c(=O)c3C2)c1", "growth": "30.7% (inactive)"}, {"smiles": "CCNC(=O)N1CCc2cc(OC)c(OCCc3ccc(OC)cc3)cc2C1c1ccc([N+](=O)[O-])cc1C", "note": "(stereo not drawn)", "growth": "53% (inactive)"}]}]}
